Assay results published in PubChem BioAssay (NCI).
Where “and” joins values, the source holds several entries; their conditions need not be identical. Equal values may be shown once. Compounds without any hit were thinned out: in the full panel of roughly 79,000, 15% have a hit. Calls of active or inactive are those of the source. Cut-off read from the data, not from the text of the source: active = growth inhibition above about 70%; inactive = the rest.

Key:
[1] = NCI Yeast Anticancer Drug Screen. Data for the rad52 strain (AID 147);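 note: 0% = growth of vehicle-treated control cultures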; details: S. cerevisiae rad52 mutant growth inhibition, active compounds read high
In short: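 DNA repair-defective yeast; compound exposure; growth scored against vehicle controls.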

[2] = NCI Yeast Anticancer Drug Screen. Data for the mgt1 strain (AID 153); details: S. cerevisiae mgt1 mutant growth inhibition, active compounds read high
In short: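 Growth inhibition relative to vehicle controls was scored for the mgt1 yeast strain after compound exposure.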

[3] = NCI Yeast Anticancer Drug Screen. Data for the rad50 strain (AID 155);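 note: 0% = growth of vehicle-only cultures of the same strain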; details: S. cerevisiae rad50 strain growth inhibition, active compounds read high
In short: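 Growth of the mutant yeast was measured after compound exposure and referenced to vehicle-treated cultures.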

[4] = NCI Yeast Anticancer Drug Screen. Data for the mec2-1 strain (AID 157); details: S. cerevisiae mec2-1 strain, active compounds read high
In short: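 Growth inhibition is read against vehicle-treated controls after compound exposure of the mec2-1 yeast strain, which is defective in DNA damage repair or cell cycle control.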

[5] = NCI Yeast Anticancer Drug Screen. Data for the rad14 strain (AID 159);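 note: 0% = growth of vehicle-treated control cultures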; details: S. cerevisiae rad14 strain growth inhibition, active compounds read high
In short: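 Here, inhibition of yeast growth was measured after compound exposure, using a strain with a genetic defect in DNA damage repair and vehicle-treated cultures as the reference.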

[6] = NCI Yeast Anticancer Drug Screen. Data for the sgs1 mgt1 strain (AID 161);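 note: 0% = growth of cultures given vehicle only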; details: S. cerevisiae sgs1 mgt1 strain, active compounds read high
In short: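 Yeast cells carrying a defined DNA-repair defect were exposed to test compounds. Growth inhibition was measured relative to vehicle-treated controls.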

[7] = NCI Yeast Anticancer Drug Screen. Data for the CLN2oe strain (AID 163);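 note: 0% = growth of vehicle-only control cultures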; details: S. cerevisiae CLN2oe strain, active compounds read high
In short: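 Compound-treated yeast; growth vs vehicle ctrl = % inhibition. Genetically altered strain (cell-cycle control).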

[8] = NCI Yeast Anticancer Drug Screen. Data for the cln2 rad14 strain (AID 165);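 note: 0% = growth equal to vehicle treated cultures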; details: S. cerevisiae cln2 rad14 strain, active compounds read high
In short: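 Growth inhibition, relative to vehicle-treated controls, is the read-out. The test organism is a yeast strain with defined genetic alterations, cln2 rad14.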

[9] = NCI Yeast Anticancer Drug Screen. Data for the bub3 strain (AID 167); details: S. cerevisiae bub3 mutant strain, active compounds read high
In short: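 Whole-cell yeast assay. The mutant strain was incubated with compounds, and growth inhibition was determined by comparison with vehicle-treated cells.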

[10] = NCI Yeast Anticancer Drug Screen. Data for the wt2 strain (AID 169);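 note: 0% = growth of vehicle-treated yeast cultures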; details: S. cerevisiae wt2 strain growth inhibition, active compounds read high
In short: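 Compound exposure of yeast; growth compared with vehicle controls; inhibition reported.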

[11] = NCI Yeast Anticancer Drug Screen. Data for the mlh1 strain (AID 171);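 note: 0% = growth of vehicle-treated control cultures of the same strain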; details: S. cerevisiae mlh1 strain growth inhibition, active compounds read high
In short: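 Compounds are applied to a genetically altered yeast strain, and its growth is compared with that of vehicle-treated cultures to give percent inhibition.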

[12] = NCI Yeast Anticancer Drug Screen. Data for the sgs1 strain (AID 173);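 note: 0% = growth of vehicle-only control cultures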; details: S. cerevisiae sgs1 mutant, active compounds read high
In short: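 Compounds applied to genetically altered yeast; growth compared with vehicle-treated cultures to give % inhibition.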

[13] = NCI Yeast Anticancer Drug Screen. Data for the mlh1 rad18 strain (AID 175); details: S. cerevisiae mlh1 rad18 strain growth inhibition, active compounds read high
In short: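 Cells of a genetically altered yeast strain, deficient in DNA damage repair, were treated with compound. Their growth was then compared with that of vehicle-treated cultures to give inhibition.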

[14] = NCI Yeast Anticancer Drug Screen. Data for the rad18 strain (AID 177); details: S. cerevisiae rad18 mutant growth inhibition, active compounds read high
In short: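 Compounds are applied to a repair-deficient yeast strain, and growth is compared with that of vehicle-treated cultures to give percent inhibition.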

[15] = NCI Yeast Anticancer Drug Screen. Data for the wt1 strain (AID 149);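 note: 0% = growth of vehicle-treated wt1 cultures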; details: S. cerevisiae wt1 strain (SPY 50644) growth inhibition, active compounds read high
In short: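 Measured: growth of wt1 yeast under compound versus vehicle treatment, reported as inhibition.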

[16] = NCI Yeast Anticancer Drug Screen. Data for the rad50EPP+ strain (AID 151);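 note: 0% = growth of vehicle-treated control cultures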; details: S. cerevisiae rad50 mutant strain, active compounds read high
In short: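 rad50EPP+ yeast treated with test compounds. Readout: growth vs vehicle control.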

[17] = at 5.0 µM (retest, dose inferred, filed as 0.5)
[18] = at 50.0 µM (retest, dose inferred, filed as 5.0)

Measured: growth inhibition

Cc1ccc(CC2(OCCN(C)C)CCC(C(C)(C)C)CC2)cc1 (stereo unspecified)
active: [1]; at 100.0 µM 98% | [2]; at 33.0 µM 84% | [2]; at 100.0 µM 99% | [3]; [18] 100% | [3]; at 50.0 µM 98.6% and 98.5% | [3]; at 100.0 µM 98% | [4]; [18] 99% and 93% | [4]; at 50.0 µM 98.5% and 99.3% | [4]; at 100.0 µM 99% | [5]; at 33.0 µM 92% | [5]; at 100.0 µM 98% | [6]; [18] 85% and 91% | [6]; at 50.0 µM 98.7% and 99.4% | [7]; at 100.0 µM 98% | [8]; [18] 89% and 76% | [8]; at 50.0 µM 99.2% and 99.5% | [9]; [18] 99% | [9]; at 50.0 µM 87.5% and 99.2% | [9]; at 100.0 µM 98% | [10]; at 100.0 µM 99% | [11]; at 33.0 µM 85% | [11]; at 100.0 µM 98% | [12]; at 33.0 µM 82% | [12]; at 100.0 µM 99% | [13]; [18] 100% and 99% | [13]; at 50.0 µM 99.5% and 99.4% | [14]; at 100.0 µM 98%
inactive: [1]; at 1.2 µM 8% | [1]; at 3.7 µM 3% | [1]; at 11.0 µM 8% | [1]; at 33.0 µM 37% | [2]; at 1.2 µM 14% | [2]; at 3.7 µM 12% | [2]; at 11.0 µM 21% | [3]; at 1.2 µM -3% | [3]; at 3.7 µM 0% | [3]; [17] 13% and 12% | [3]; at 11.0 µM 7% | [3]; at 33.0 µM 64% | [4]; at 1.2 µM -7% | [4]; at 3.7 µM -11% | [4]; [17] -8% and -7% | [4]; at 11.0 µM -7% | [4]; at 33.0 µM 43% | [5]; at 1.2 µM -7% | [5]; at 3.7 µM -3% | [5]; at 11.0 µM 15% | [6]; [17] -5% and -7% | [7]; at 1.2 µM -23% | [7]; at 3.7 µM -18% | [7]; at 11.0 µM -11% | [7]; at 33.0 µM 42% | [8]; [17] 20% and 10% | [9]; at 1.2 µM -23% | [9]; at 3.7 µM -24% | [9]; [17] 11% and 7% | [9]; at 11.0 µM -11% | [9]; at 33.0 µM 6% | [10]; at 1.2 µM -19% | [10]; at 3.7 µM -8% | [10]; at 11.0 µM -16% | [10]; at 33.0 µM 36% | [11]; at 1.2 µM 3% | [11]; at 3.7 µM -1% | [11]; at 11.0 µM 13% | [12]; at 1.2 µM 24% | [12]; at 3.7 µM 26% | [12]; at 11.0 µM 41% | [13]; [17] 9% and 10% | [14]; at 1.2 µM 3% | [14]; at 3.7 µM -14% | [14]; at 11.0 µM -12% | [14]; at 33.0 µM 36%

O=C1c2ccccc2C(=O)c2cc(CCl)ccc21
inactive: [15]; at 1.2 µM 1% | [15]; at 3.7 µM 6% | [15]; at 11.0 µM 3% | [15]; at 33.0 µM 7% | [15]; at 100.0 µM 10% | [16]; at 1.2 µM 27% | [16]; at 3.7 µM 47% | [16]; at 11.0 µM 64% | [16]; at 33.0 µM 69% | [16]; at 100.0 µM 68% | [2]; at 1.2 µM -1% | [2]; at 3.7 µM 2% | [2]; at 11.0 µM 7% | [2]; at 33.0 µM 10% | [2]; at 100.0 µM 12% | [3]; at 1.2 µM 2% | [3]; at 3.7 µM 6% | [3]; [17] 20% | [3]; at 11.0 µM 12% | [3]; at 33.0 µM 13% | [3]; [18] 32% | [3]; at 50.0 µM 25% | [3]; at 100.0 µM 14% | [4]; at 1.2 µM 2% | [4]; at 3.7 µM 7% | [4]; [17] 12% | [4]; at 11.0 µM 17% | [4]; at 33.0 µM 20% | [4]; [18] 38% | [4]; at 50.0 µM 24.4% | [4]; at 100.0 µM 16% | [5]; at 1.2 µM 2% | [5]; at 3.7 µM 4% | [5]; at 11.0 µM 7% | [5]; at 33.0 µM 8% | [5]; at 100.0 µM 13% | [6]; [17] 15% | [6]; [18] 30% | [6]; at 50.0 µM 46.2% | [7]; at 1.2 µM -1% | [7]; at 3.7 µM -5% | [7]; at 11.0 µM 8% | [7]; at 33.0 µM 5% | [7]; at 100.0 µM 2% | [8]; [17] 4% | [8]; [18] 18% | [8]; at 50.0 µM 28% | [9]; at 1.2 µM 5% | [9]; at 3.7 µM 11% | [9]; [17] 39% | [9]; at 11.0 µM 19% | [9]; at 33.0 µM 25% | [9]; [18] 56% | [9]; at 50.0 µM 58.8% | [9]; at 100.0 µM 22% | [10]; at 1.2 µM 3% | [10]; at 3.7 µM 7% | [10]; at 11.0 µM 8% | [10]; at 33.0 µM 12% | [10]; at 100.0 µM 12% | [11]; at 1.2 µM 3% | [11]; at 3.7 µM 3% | [11]; at 11.0 µM 6% | [11]; at 33.0 µM 9% | [11]; at 100.0 µM 10% | [12]; at 1.2 µM 2% | [12]; at 3.7 µM 2% | [12]; at 11.0 µM 7% | [12]; at 33.0 µM 11% | [12]; at 100.0 µM 14% | [13]; [17] 29% | [13]; [18] 51% | [13]; at 50.0 µM 31.2% | [14]; at 1.2 µM 9% | [14]; at 3.7 µM 22% | [14]; at 11.0 µM 39% | [14]; at 33.0 µM 46% | [14]; at 100.0 µM 53%

N#CC(C#N)=NNc1ccc(S(=O)(=O)O)cc1
inactive: [15]; at 1.2 µM -19% | [15]; at 3.7 µM -18% | [15]; at 11.0 µM -19% | [15]; at 33.0 µM -14% | [15]; at 100.0 µM -3% | [16]; at 1.2 µM 2% | [16]; at 3.7 µM 2% | [16]; at 11.0 µM 19% | [16]; at 33.0 µM -4% | [16]; at 100.0 µM 9% | [2]; at 1.2 µM 3% | [2]; at 3.7 µM 1% | [2]; at 11.0 µM -3% | [2]; at 33.0 µM 7% | [2]; at 100.0 µM 9% | [3]; at 1.2 µM -20% | [3]; at 3.7 µM -27% | [3]; at 11.0 µM -25% | [3]; at 33.0 µM -26% | [3]; at 50.0 µM 19.3% | [3]; at 100.0 µM -9% | [4]; at 1.2 µM -20% | [4]; at 3.7 µM -22% | [4]; at 11.0 µM -29% | [4]; at 33.0 µM -24% | [4]; at 50.0 µM 17.7% | [4]; at 100.0 µM -28% | [5]; at 1.2 µM 11% | [5]; at 3.7 µM 13% | [5]; at 11.0 µM 3% | [5]; at 33.0 µM 2% | [5]; at 100.0 µM 23% | [6]; [17] -2% | [6]; [18] 32% | [6]; at 50.0 µM 22.8% | [7]; at 1.2 µM -17% | [7]; at 3.7 µM -12% | [7]; at 11.0 µM -11% | [7]; at 33.0 µM -19% | [7]; at 100.0 µM -24% | [8]; [17] 0% | [8]; [18] 23% | [8]; at 50.0 µM 17.9% | [9]; at 1.2 µM -30% | [9]; at 3.7 µM -29% | [9]; [17] 17% | [9]; at 11.0 µM -30% | [9]; at 33.0 µM -29% | [9]; [18] 28% | [9]; at 50.0 µM 24.1% | [9]; at 100.0 µM -26% | [10]; at 1.2 µM -15% | [10]; at 3.7 µM -18% | [10]; at 11.0 µM -6% | [10]; at 33.0 µM -17% | [10]; at 100.0 µM -7%
active: [3]; [17] 85% | [3]; [18] 99% | [4]; [17] 93% | [4]; [18] 99%
